# Bioassay records (PubChem)
# This is a sample that favours compounds with a hit; in the whole collection about 3.2% have one here.
# VDR inhibitor: inhibitors of human vitamin D receptor. P11473. VDR-SRC2-3 peptide fluorescence polarization, 2 h. Potency, µM, usual class: inhibitors. 0.93% of 400,000 active
# Target sequence (P11473 whole entry, looked up): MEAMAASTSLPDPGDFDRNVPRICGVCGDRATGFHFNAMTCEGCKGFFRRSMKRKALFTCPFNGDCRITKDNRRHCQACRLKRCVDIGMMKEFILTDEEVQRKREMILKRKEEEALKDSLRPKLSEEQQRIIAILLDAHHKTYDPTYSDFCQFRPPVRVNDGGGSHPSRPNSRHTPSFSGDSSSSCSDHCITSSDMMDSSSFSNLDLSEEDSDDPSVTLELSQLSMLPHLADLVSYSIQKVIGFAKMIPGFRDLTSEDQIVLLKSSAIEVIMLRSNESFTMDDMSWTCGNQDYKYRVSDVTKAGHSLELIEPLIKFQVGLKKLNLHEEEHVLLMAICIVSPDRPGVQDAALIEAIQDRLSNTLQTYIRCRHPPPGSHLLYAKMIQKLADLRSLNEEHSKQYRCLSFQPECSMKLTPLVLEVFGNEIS
#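 Measured by FP: displacement of SRC2-3 coactivator peptide from VDR by library compounds, following a two-hour ambient incubation.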
# Coupling enz: inhibits coupling enzyme system, counter-screen for aldolase hits; coupling enzyme system counterscreen, AmpLite Red fluorescence; activity change, negative = inhibition, % at 58.2 µM, hits read low; 0.67% of 290,000 active; AID 2472; in the data active = activity change below about -30%
#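 Compounds tested against the coupling enzymes alone at 57.5 uM final; readout was AmpLite Red fluorescence (525/598 nm) after 20 min at RT.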
# PLK1 PBD inh: blocks phosphopeptide binding to human PLK1 polo-box domain. P53350. Potency, µM, hits mostly inhibitors. Plk1 PBD binding of FITC phosphopeptide, fluorescence polarization. AID 720504. 2.8% of 360,000 active; note: series mostly up to about 57 µM; nearly all actives have a fitted effect of over 65% in size
# USP2a block: blocks human ubiquitin-specific protease USP2a; O75604; USP2 core, Ub-CHOP2 coupled fluorogenic reporter, 485/531; Potency, µM (series often up to 38.3 µM), most hits filed as inhibitors; 0.01% of 330,000 active; AID 463254
#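 Deubiquitinase activity read as fluorescence (485/531 nm) after Ub-CHOP2 cleavage activates the enterokinase reporter on its substrate; USP2 core 10nM, Ub-CHOP2 and substrate 25nM each, 30min compound preincubation then 60min RT; data normalized to NEM, curves fitted.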
# GALK inhibitor: inhibitors of human galactokinase; Potency, µM (highest dose often 57.5 µM), actives largely listed as inhibitors; AID 1868; Purified GALK, Kinase-Glo residual ATP luminescence; 0.007% of 270,000 active; P51570
#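 The enzyme phosphorylates galactose (100 uM) using ATP (35 uM); inhibition is detected as higher residual ATP, quantified by bioluminescence after 1 h reaction at room temperature, pH 8.0.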
# USP1 inh: inhibitors of human USP1/UAF1 deubiquitinase | recombinant USP1/UAF1, Ub-Rhodamine cleavage fluorescence | 0.23% of 390,000 active | Potency, µM (highest dose often 57.1 µM), most hits filed as inhibitors | AID 743255 | O94782; note: nearly all actives have a fitted effect of over 60% in size
#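 1 nM enzyme complex + cpd, 15 min RT; start with Ub-Rho 150nM final; kinetic fluorescence ex 480/em 540, 6 reads q60 s. Buffer 50mM HEPES pH 7.8, 0.5mM EDTA, 0.1 mg/ml BSA, 1mM TCEP, 0.01% Tween-20.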
# Hits are given with their value; n = inactive; u = inconclusive; x = not tested or not shown. Unless noted, calls come from the whole dose curve; as a rule, active = well fitted curve in the direction sought with a large enough effect; inconclusive = small, poorly fitted or top-dose-only effect, or another doubt; inactive = no such curve, though single readings can be large; an effect the other way counts as inactive or inconclusive.
SMILES,VDR inhibitor,Coupling enz,PLK1 PBD inh,USP2a block,GALK inhibitor,USP1 inh
COc1ccc(S(=O)(=O)Nc2ccc(C(N)=O)cc2)cc1C(=O)N1CCCCCC1,n,n,n,n,n,n
COC(=O)c1ccc(C)c(NC(=O)CN(c2ccccc2)S(=O)(=O)N(C)C)c1,n,n,21µM,n,n,n
CN(C)C(CNS(=O)(=O)c1cc([N+](=O)[O-])ccc1Cl)c1ccco1 (stereo unspecified),n,x,27µM,n,x,n
CCC(CC)c1nnc(NC(=O)CS(=O)(=O)Cc2ccccc2)s1,n,x,u,x,x,n
NC(=O)c1ccc(NC(=O)CSC(=O)c2ccccc2)cc1,u,x,26.7µM,n,x,n
Cc1ccccc1-c1cc(N2CCNCC2)ncn1,44.7µM,n,x,x,x,x
COc1ccc(-c2nnc(SCC(=O)Nc3ncc(C(F)(F)F)cc3Cl)n2CC(C)C)cc1,n,n,n,n,n,n
CCCCc1c(C)nc(N2CCCC2)[nH]c1=O,n,n,n,n,n,n
c1coc(CSSCc2ccco2)c1,22µM,x,12µM,n,x,n
CCOC(=O)CCNC(=O)N1CCCC(C(=O)c2ccc3c(c2)OCO3)C1 (stereo unspecified),n,n,n,n,n,n
Cc1ccc(C)c(NC(=S)NNC(=O)c2ccco2)c1,n,n,18.9µM,n,n,n
C=CC1=C2C=C(C3CC3)N(CCCCO)C=C2C(=O)C(C)(OC(=O)c2ccco2)C1=O (stereo unspecified),x,-42,x,x,x,x
O=C(NS(=O)(=O)c1ccccc1)c1ccccc1O,n,n,23.8µM,n,n,n
COc1c(C)cc(C(=O)C2CCCN(C(=O)c3cc(C)n(C)n3)C2)cc1C (stereo unspecified),n,x,n,n,n,n
Cc1cccc(-c2noc(-c3ccc(Cl)cc3[N+](=O)[O-])n2)c1,n,n,n,n,n,n
N#Cc1ccc(Oc2cccc3cccnc23)c([N+](=O)[O-])c1,n,-37,n,n,n,n
Cc1cc(C)c(-n2[nH]nnc2=S)c(C)c1,n,n,30µM,n,n,n
O=[N+]([O-])c1ccc(Nc2nc(N/N=C/c3cccc(F)c3)nc(N3CCCC3)n2)cc1,n,n,n,n,n,n
CC(=O)Nc1ccc(S(=O)(=O)NNc2ccc([N+](=O)[O-])cc2)cc1,89µM,n,u,n,n,n
COc1cccc2c(=S)c(CCC(C)=O)c(C)[nH]c12,n,n,u,n,n,n
Cn1c(SCC(=O)NC2CC2)nnc1-c1ccccc1Cl,n,x,27µM,n,n,n
COc1ccc(C2/C=C\CC(NC(=O)OCC3c4ccccc4-c4ccccc43)CC(=O)N2Cc2ccccc2F)cc1 (stereo unspecified),u,n,30µM,n,x,n
CCc1ccc(S(=O)(=O)Nc2c(NC3CCCCC3)c3ccccc3oc2=O)cc1,n,x,n,n,n,n
COc1ccc(C2=NN(c3nc(-c4ccccc4)c(CC(=O)O)s3)C(c3ccco3)C2)cc1 (stereo unspecified),n,n,10.6µM,n,n,n
CCOc1ccc(-n2cc(C(=O)NC(C)C)c3cc(OC)c(OC)cc3c2=O)cc1,u,n,24µM,n,n,n
SMILES,VDR inhibitor,Coupling enz,PLK1 PBD inh,USP2a block,GALK inhibitor,USP1 inh
COc1ccc(-n2c(SCCC(C)C)nc3sc4c(c3c2=O)CC(C(C)C)OC4)cc1 (stereo unspecified),n,x,x,x,x,n
CCOC(=O)CCC(=O)NNC(=O)c1ccc(NC(=O)c2ccccc2)cc1,n,n,30µM,n,n,n
CCCCCCc1cc2cc(-c3nnc(-c4cc(OC)c(OC)c(OC)c4)o3)c(=O)oc2cc1O,n,n,n,u,n,n
CCn1c(C)cc(=S)c2ccccc21,n,-42,n,n,n,n
Cc1ccccc1NC(=O)CN(C)S(=O)(=O)c1cccs1,n,n,n,n,n,n
O=C1CCCCN1CCC(=O)N1CCCC(Nc2ccc(F)c(F)c2)C1 (stereo unspecified),n,x,n,n,n,n
O=C(CNC(=O)c1ccc(Cl)cc1)Nc1ccc(S(=O)(=O)Nc2ncccn2)cc1,n,n,n,n,n,n
Nc1cccn2c(-c3ccc(Cl)cc3)cnc12,n,-30.9,26.7µM,n,n,n
O=C(Nc1ccc(Cc2ccncc2)cc1)C1CCC(N2C(=O)C3C4C=CC(C5CC45)C3C2=O)CC1 (stereo unspecified),n,n,n,n,n,n
O=C(O)Cn1c(C(=O)Nc2nc(-c3ccccc3Cl)cs2)cc2ccccc21,56.2µM,n,x,x,x,x
Cc1cccc(S(=O)(=O)NNC(=O)Cc2cccn2C)c1,n,n,27µM,n,n,n
O=C(Cc1ccccc1)NC1CCN(C(=O)NCc2ccccc2)CC1,n,n,27µM,n,n,n
CN(C(=O)CSc1nnc(-c2ccccc2)n1C)C1CCS(=O)(=O)C1 (stereo unspecified),n,n,27µM,n,n,n
Cc1cccc(N2CCN(C(=O)C3CCC(=O)N(C4CC4)C3)CC2)c1C (stereo unspecified),u,n,7.52µM,n,n,n
S=C1NC2=C(CCC/C2=C\c2ccc(Cl)cc2)C(c2ccc(Cl)cc2)N1 (stereo unspecified),u,n,u,n,n,n
CCc1nc2ccc(C(=O)Nc3ccc(OC)c(OC)c3)cn2c1N(CC)CCOC,x,x,n,x,x,x
COc1ccc(/C=C2\SC(=S)N(NS(=O)(=O)c3ccccc3)C2=O)c(OC)c1,n,n,u,n,x,n
CC(C)(C)c1cc(/C=N/O)cc(C(C)(C)C)c1O,n,n,n,n,x,n
CCCCCCCCCCCCCCC(C(=O)O)C(O)(CC(=O)OC)C(=O)O (stereo unspecified),22µM,n,x,x,x,x
COC(=O)c1ccccc1NC(=S)NC(NC(=O)c1ccccc1[N+](=O)[O-])C(Cl)(Cl)Cl (stereo unspecified),n,n,26.7µM,n,n,n
CN(C)S(=O)(=O)c1cccc(N=C2NN=C(c3ccccc3)CS2)c1,u,n,u,n,n,u
Cc1cccc(NC(=O)/C(C#N)=C\c2cn(CC(=O)O)c3ccccc23)c1,n,n,n,n,n,n
Cc1ccccc1-c1ccc2ncnc(N3CCOCC3)c2c1,56.2µM,n,x,x,x,x
CCN1CCN(CC(O)COCCOc2ccc(Br)cc2)CC1 (stereo unspecified),n,n,n,n,n,n
CCOC(=O)C1CCN(C(=O)CCc2nnc3ccc(N4CCC(C)CC4)nn23)CC1,u,n,24µM,n,n,n
SMILES,VDR inhibitor,Coupling enz,PLK1 PBD inh,USP2a block,GALK inhibitor,USP1 inh
COc1ccc(/C=C/C(=O)c2ccc(C)s2)cc1,32µM,n,x,x,x,x
Cc1ccc(-n2c(C)cc(/C=C3\NC(=O)NC3=O)c2C)c(C)c1,u,n,21µM,n,x,n
Cc1cc(C)cc(OCC(=O)N/N=C/c2ccccn2)c1,n,n,n,n,n,n
Cc1cc(C)n2nc(Nc3ccccc3)cc2n1,n,n,n,n,n,n
Cc1cc(N2CCN(C(C(=O)NC3CCCC3)C(C)(C)C)CC2)c2ccccc2n1 (stereo unspecified),x,x,n,x,x,x
Cc1ccc(CCNC(=O)c2sc3nc4n(c(=O)c3c2C)CCC4)cc1,u,n,10.6µM,n,n,n
Cc1ccc(NC(=O)CCC(=O)NNS(=O)(=O)c2ccccc2)c(C)c1,n,n,6.7µM,n,x,n
COc1cc(/C=C2\SC(=N)N(c3ccc(F)cc3)C2=O)ccc1O,n,n,n,n,n,n
N/C(=N\NC(=O)c1cccs1)c1cc2cc(Cl)ccc2oc1=O,n,n,23.8µM,n,n,n
O=c1cc(-c2ccccc2O)oc2c(O)c(O)ccc12,x,-56,x,x,x,x
COc1ccc(OC)c(/C=C2\SC(=S)N(NS(=O)(=O)c3ccc(C)cc3)C2=O)c1,u,n,27µM,n,n,u
